Records with an inconclusive call do not appear. A number with no mark means an inactive call. Calls come from the whole dose curve.
test: Cell Viability - SK-N-SH (AID 435); conditions: SK-N-SH neuroblastoma cell viability qHTS;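 note: compound exposure lasted 40 h at 37 °C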
Excerpt: NIH Chemical Genomics Center [NCGC]
NIH Molecular Libraries Screening Centers Network [MLSCN]
National Institutes of Environmental Health Sciences [NIEHS]
National Toxicology Program [NTP]
We have developed a 1536-well cell-based assay for quantitative high throughput screening (qHTS) against a number of cell lines to determine in vitro cytotoxicity of small molecules. This particular assay uses the SK-N-SH cell line which is derived from human neuroblastoma.
NCGC Assay Protocol Summary:
The CellTiter-Glo luminescent cell viability assay (Promega) is a homogeneous method to measure the number of viable cells in culture. The end point readout of this assay is based on quantitation of intracellular ATP, an indicator of metabolic activity, using the luciferase reaction. Luciferase catalyzes the oxidation of beetle Luciferin to oxyluciferin and light in the presence of ATP. The luminescent signal is proportional to amount of ATP present.
Using the CellTiter-Glo luminescent cell viability assay, the amount of cellular ATP was measured in the SK-N-SH cell line with complete culture medium following compound treatment for 40 hours. The assay was performed in opaque white Kalypsys 1536-well plates. In the screen, tamoxifen and doxorubicin were used as positive controls. Library compounds were measured for their ability to cause acute toxicity in the cell line, as reflected by a decrease in intracellular ATP levels, in a concentration-dependent manner. Data were normalized to the controls for basal activity (DMSO only) and 100% inhibition (100 uM tamoxifen). AC50 values were determined from concentration-response data modeled with the standard Hill equation.
qHTS protocol fo CellTiter Glo SK-N-SH cellular assay
[Step] [Parameter] [Value] [Description]
1. Reagent; 5 uL; 1500 SK-N-SH cells/well
2. Time; 5 hr; 37 °C incubation
4. Controls; 23 nL; Tamoxifen 0.34 uM to 100 uM & Doxorubicin 0.02 nM to 100 uM
5. Time; 40 hr; 37 °C incubation
6. Reagent; 5 uL; CellTiter Glo reagent
7. Time; 20 min; Room Temperature
8. Detection; Luminescence; Viewlux plate reader
Keywords: cell viability, cytotoxicity, SK-N-SH cell line, luminescence, NTPHTS, NTPHTS_NCGC, NIEHS, EPA, DSSTox, MLSMR, MLSCN, NIH Roadmap, qHTS, NCGC
Potency is the fitted concentration of half-maximal effect.

| Structure (SMILES) | Potency [µM] |
| --- | --- |
| S=C([S-])NCCNC(=S)[S-].[Zn+2] | > 92 |
| Cc1cccc(C)c1O | > 92 |
| CNc1ccc([N+](=O)[O-])cc1 | > 92 |
| CCN(Cc1ccccc1)c1ccccc1 | > 92 |
| Cc1ccco1 | > 92 |
| O=[N+]([O-])c1cc(C(F)(F)F)ccc1Cl | > 92 |
| C=CCCCCCC | > 92 |
| Clc1cc(Cl)cc(Cl)c1 | > 92 |
| CC#N | > 92 |
| O=C(O)c1cc(Cl)cc(Cl)c1 | > 92 |
| Cc1nc2ccc(Cl)cc2[nH]1 | > 92 |
| Cc1ccccc1C(=O)O | > 92 |
| CC(=O)Nc1ccc(C)cc1 | > 92 |
| CCOc1cccc(N)c1 | > 92 |
| c1ccsc1 | > 92 |
| CCC(C)O (stereo not given) | > 92 |
| O=C1C=CCCC1 | > 92 |
| CC(C)C=O | > 92 |
| CCCCOCCOCCSC#N | > 92 |
| CCNc1cc(O)ccc1C | > 92 |

| Structure (SMILES) | Potency [µM] |
| --- | --- |
| BrC(Br)C(Br)Br | > 92 |
| Cc1cccc(C(=O)O)c1[N+](=O)[O-] | > 92 |
| CN(C)CCCNCCCN | > 92 |
| C=Cc1ccccn1 | > 92 |
| CCC=O | > 92 |
| c1ccc(Nc2ccccc2)cc1 | > 92 |
| C/C=C1\CC2C=CC1C2 (stereo not given) | > 92 |
| CCCCC(CC)CNCC(CC)CCCC (stereo not given) | > 92 |
| CCC(C)(C)OC | > 92 |
| BrC/C=C/CBr | > 92 |
| CCCCC=O | > 92 |
| CCC(C)=O | > 92 |
| COc1ccc(N)c(OC)c1 | > 92 |
| CC(=O)Nc1ccccc1C | > 92 |
| CCCCCO | > 92 |
| CCCCCCC(=O)O | > 92 |
| CC(C)(C)OC=O | > 92 |
| O=C(O)CNC(=O)c1ccc([N+](=O)[O-])cc1 | > 92 |
| Cc1cccc2ccccc12 | > 92 |
| CCCC(Cl)CCCC(Cl)CCC(Cl)CCC(Cl)CCC(Cl)CCCC(Cl)CCC (stereo not given) | > 92 |
